Reference: PubChem BioAssay (Tox21)
Records with an inconclusive call do not appear. A call without a number means that no potency is given here. Unmarked numbers belong to inactive results. Activity calls are given as the source filed them. Unless noted, calls come from the whole dose curve; as a rule, active = well fitted curve in the direction sought with a large enough effect in the repeat runs; inconclusive = weak or mixed curves; inactive = no such curve, though single readings can be large; an effect the other way counts as inactive or inconclusive.

Experiments:
[1] = qHTS assay to identify small molecule agonists of the RXR signaling pathway - cell viability counter screen (AID 1159529); note: nearly all actives have a fitted effect of over 50% in size; note: potency is the fitted concentration of half-maximal effect
In short: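 Tox21 10K compounds were tested for cytotoxicity against GeneBLAzer RXR-alpha HEK 293T cells grown in 2% charcoal-stripped FBS. Exposure lasted 16 hr at 37 C, 5% CO2; viability read by CellTiter-Glo luminescence.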

[2] = qHTS assay to identify small molecule antagonists of the retinoid acid receptor (RAR) signaling pathway - cell viability counter screen (AID 1159551); note: nearly all actives have a fitted effect of over 35% in size; note: potency is the fitted concentration of half-maximal effect
In short: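 ATP-based viability, C3RL4 cells, 6 h at 37 C with 1 uM final retinol co-added after compound; luminescence read 30 min post CellTiter-Glo, RT.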

[3] = qHTS assay to identify small molecule agonists of the retinoic acid receptor (RAR) signaling pathway (AID 1159553); note: potency is the fitted concentration of half-maximal effect
In short: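 Quantitative high-throughput format: the Tox21 10K library was tested on C3RL4 RARE-luciferase cells for 6 hr at 37 C and 5% CO2, with luminescence measured after a 30 min room-temperature reagent step.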

[4] = qHTS assay to identify small molecule antagonists of the estrogen related receptor (ERR) signaling pathway from Tox21 library - cell viability counter screen (AID 1224834); note: nearly all actives have a fitted effect of over 30% in size; note: potency is the fitted concentration of half-maximal effect
In short: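 Compounds in DMSO were pinned onto ERR cells that had been incubated for 6 h, and the plates were held at 37 C for 17.5 h. CellTiter-Fluor reagent was then added and fluorescence was measured after 30 min.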

[5] = target: Luciferin 4-monooxygenase (Photinus pyralis) (UniProt P08659); assay: qHTS assay to identify small molecule inhibitors of firefly luciferase (AID 1224835); note: series mostly up to about 120 µM; nearly all actives have a fitted effect of over 25% in size
Chain of Luciferin 4-monooxygenase (Photinus pyralis) (P08659 whole entry, looked up): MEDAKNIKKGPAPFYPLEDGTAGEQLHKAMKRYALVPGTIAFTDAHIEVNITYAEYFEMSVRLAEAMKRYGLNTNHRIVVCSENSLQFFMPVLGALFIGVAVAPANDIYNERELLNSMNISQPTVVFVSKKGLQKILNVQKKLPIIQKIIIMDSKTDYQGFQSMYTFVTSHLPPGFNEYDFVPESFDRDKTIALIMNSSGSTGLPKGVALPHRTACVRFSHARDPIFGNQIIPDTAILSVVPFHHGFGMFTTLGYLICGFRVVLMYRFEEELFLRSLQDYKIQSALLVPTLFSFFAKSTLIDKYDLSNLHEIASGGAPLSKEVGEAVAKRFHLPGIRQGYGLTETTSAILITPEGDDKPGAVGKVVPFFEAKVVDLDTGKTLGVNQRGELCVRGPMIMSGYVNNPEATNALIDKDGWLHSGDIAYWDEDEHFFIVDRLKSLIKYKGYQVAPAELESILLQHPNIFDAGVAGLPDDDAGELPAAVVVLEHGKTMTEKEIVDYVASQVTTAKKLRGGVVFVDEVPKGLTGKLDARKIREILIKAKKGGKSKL
In short: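 Quantitative HTS format; KM concentrations of both substrates. Purified P. pyralis FLuc activity quantified from luminescence images.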

[6] = qHTS assay to identify small molecule agonists of the constitutive androstane receptor (CAR) signaling pathway - cell viability counter screen (AID 1224836); note: nearly all actives have a fitted effect of over 45% in size; note: potency is the fitted concentration of half-maximal effect
In short: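 Fluorescence from CellTiter-Fluor indicates live cells after 23 h exposure. The human hepatoma line expresses hCAR and a CYP2B6-2.2kb reporter. Incubation medium contains 0.75 uM PK11195 (final).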

[7] = qHTS assay to identify small molecule antagonists of the constitutive androstane receptor (CAR) signaling pathway - cell viability counter screen (AID 1224837); note: nearly all actives have a fitted effect of over 45% in size; note: potency is the fitted concentration of half-maximal effect
In short: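 Cells are seeded, rested 4 hr at 37 C/5% CO2, dosed with compound (15-point series) and 50 nM CITCO, incubated a further 23 hr, and then CellTiter-Fluor reagent is added before fluorescence is read. The line is HepG2 with stable hCAR and CYP2B6-2.2kb.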

[8] = target: Nuclear receptor subfamily 1 group I member 3 (Homo sapiens) (UniProt Q14994); assay: qHTS assay to identify small molecule antagonists of the constitutive androstane receptor (CAR) signaling pathway (AID 1224838);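 note: HepG2 cells stably expressing hCAR with CYP2B6 luciferase reporter stimulated by CITCO; nearly all actives have a fitted effect of over 40% in size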; note: potency is the fitted concentration of half-maximal effect
Chain of Nuclear receptor subfamily 1 group I member 3 (Homo sapiens) (Q14994 whole entry, looked up): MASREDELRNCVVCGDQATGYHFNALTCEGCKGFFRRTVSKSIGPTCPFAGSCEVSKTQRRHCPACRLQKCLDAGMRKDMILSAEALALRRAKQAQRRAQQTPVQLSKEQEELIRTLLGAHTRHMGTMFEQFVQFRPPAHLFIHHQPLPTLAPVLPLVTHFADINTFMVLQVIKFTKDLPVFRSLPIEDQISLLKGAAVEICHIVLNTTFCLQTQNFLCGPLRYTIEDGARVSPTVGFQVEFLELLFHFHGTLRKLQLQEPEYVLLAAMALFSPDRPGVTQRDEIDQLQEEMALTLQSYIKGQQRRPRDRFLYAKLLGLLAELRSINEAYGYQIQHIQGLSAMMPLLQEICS
In short: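 Luminescence from a CYP2B6-2.2kb promoter reporter in hCAR-expressing HepG2 cells reflects CAR signaling. Cells received compounds at 15 concentrations and 50 nM CITCO (final), then incubated 24 h at 37 C/5% CO2.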

[9] = target: Nuclear receptor subfamily 1 group I member 3 (Homo sapiens) (UniProt Q14994); assay: qHTS assay to identify small molecule agonists of the constitutive androstane receptor (CAR) signaling pathway (AID 1224839); note: nearly all actives have a fitted effect of over 15% in size; note: potency is the fitted concentration of half-maximal effect
In short: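 Stable hCAR/CYP2B6-2.2kb HepG2 line in DMEM with 10% FBS; compounds (15 concentrations) and 0.75 uM PK11195 final, 24 h at 37 C/5% CO2, then ONE-Glo luminescence after 30 min.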

[10] = qHTS assay to identify small molecule antagonists of the estrogen related receptor signaling pathway with the pleiotropic PPARgamma coactivator (PGC) from Tox21 10K library - cell viability counter screen (AID 1224840; active = well fitted cell-killing curve with a large enough effect in the repeat runs, not every such curve was filed as active; note: nearly all actives have a fitted effect of over 40% in size; note: potency is the fitted concentration of half-maximal effect)
In short: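 Cell viability is measured by CellTiter-Fluor fluorescence in PGC/ERR cells that receive compounds after a 6-hour attachment period and are then incubated 17.5 hours at 37 C.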

[11] = target: Thyrotropin receptor (Homo sapiens) (UniProt P16473); assay: qHTS assay to identify small molecule agonists of the thyroid stimulating hormone receptor (TSHR) signaling pathway (AID 1224843; calls by dose curve; note: nearly all actives have a fitted effect of over 45% in size; note: potency is the fitted concentration of half-maximal effect)
Chain of Thyrotropin receptor (Homo sapiens) (P16473 whole entry, looked up): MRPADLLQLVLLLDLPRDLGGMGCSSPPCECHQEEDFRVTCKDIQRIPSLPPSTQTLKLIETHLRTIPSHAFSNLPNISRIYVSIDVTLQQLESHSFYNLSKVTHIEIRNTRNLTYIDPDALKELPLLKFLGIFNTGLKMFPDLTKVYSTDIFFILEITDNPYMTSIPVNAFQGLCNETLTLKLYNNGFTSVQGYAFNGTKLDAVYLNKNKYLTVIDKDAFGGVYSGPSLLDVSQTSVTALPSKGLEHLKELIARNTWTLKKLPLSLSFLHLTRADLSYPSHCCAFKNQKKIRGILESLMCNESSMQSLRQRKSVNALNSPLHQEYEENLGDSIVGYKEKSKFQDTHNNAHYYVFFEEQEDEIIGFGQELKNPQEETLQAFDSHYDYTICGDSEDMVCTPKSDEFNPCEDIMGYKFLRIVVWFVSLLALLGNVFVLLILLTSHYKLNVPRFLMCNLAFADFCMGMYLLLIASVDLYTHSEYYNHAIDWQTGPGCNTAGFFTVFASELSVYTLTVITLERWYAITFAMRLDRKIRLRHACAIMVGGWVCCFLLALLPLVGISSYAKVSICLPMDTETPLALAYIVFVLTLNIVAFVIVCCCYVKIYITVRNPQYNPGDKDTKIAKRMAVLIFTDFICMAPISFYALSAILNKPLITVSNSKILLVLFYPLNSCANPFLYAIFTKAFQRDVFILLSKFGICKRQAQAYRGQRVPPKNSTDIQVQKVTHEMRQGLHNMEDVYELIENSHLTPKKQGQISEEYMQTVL
In short: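 Using 15 concentrations per compound in triplicate, cAMP production was monitored in TSHR-HEK293 cells after 30 min compound incubation at RT; HTRF reagents followed, with fluorescence intensity recorded after 1 h.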

[12] = qHTS assay to identify small molecule antagonists of the estrogen related receptor (ERR) signaling pathway - cell viability counter screen (AID 1224818);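 note: series mostly up to about 46 µM; viability measured after 17.5 h of compound exposure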
In short: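 Quantitative high-throughput viability counter screen in ERR cells. Compounds (DMSO) incubated 17.5 h at 37 C; read-out was CellTiter-Fluor fluorescence.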

[13] = qHTS assay to identify small molecule antagonists of the estrogen related receptor signaling pathway with the pleiotropic PPARgamma coactivator (PGC) cell viability counter screen (AID 1224822; note: series mostly up to about 46 µM)
In short: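 Cytotoxicity in the PGC/ERR cell line is assessed with CellTiter-Fluor, read as fluorescence intensity 30 min after reagent addition, following 17.5 h compound treatment at 37 C.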

[14] = qHTS assay to identify small molecule agonists of the estrogen related receptor signaling pathway with the pleiotropic PPARgamma coactivator (PGC) from Tox21 10K library (AID 1224842); note: nearly all actives have a fitted effect of over 15% in size
In short: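 PGC/ERR reporter cells (NTP line) were seeded 2,000 per well, rested 6 h at 37 C/5% CO2, then pin-dosed with compounds in DMSO for 18 h at 37 C; luciferase read by One-Glo luminescence after 30 min at room temperature.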

[15] = qHTS assay to identify small molecule antagonists of the estrogen related receptor signaling pathway with the pleiotropic PPARgamma coactivator (PGC) from Tox21 10K library (AID 1224841; call rule not given here; note: series mostly up to about 92 µM; actives are mostly falling curves and most rising ones were filed inactive; nearly all actives have a fitted effect of over 50% in size)
In short: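 Cells stably carrying the PGC/ERR reporter, seeded at 2,000 per well, received pin-transferred compounds 6 h post-plating. Exposure lasted 18 h at 37 C. Signal: One-Glo luminescence.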

Row | SMILES | Potency [1] | Potency [2] | Potency [3] | Potency [4] | Potency [5] | Potency [6] | Potency [7] | Potency [8] | Potency [9] | Potency [10] | Potency [11] | Potency [12] | Potency [13] | Potency [14] | Potency [15]
1 | C[C@]12CC[C@H]3[C@@H](CCC4=CC(=O)CC[C@@H]43)[C@@H]1CC[C@@H]2OC(=O)CCc1ccco1 | 23.9 µM (active) | inactive | inactive | inactive | inactive | inactive | inactive | inactive | inactive | inactive | inactive | – | – | – | –
2 | CC(Cl)CCl (stereo unspecified) | inactive | inactive | inactive | inactive | inactive | inactive | inactive | – | inactive | – | inactive | – | – | – | –
3 | NC(=O)C(Cl)Cl | inactive | inactive | inactive | inactive | inactive | inactive | inactive | – | – | inactive | – | – | – | – | –
4 | Nc1c(Cl)c(Cl)c(Cl)c(Cl)c1Cl | inactive | inactive | inactive | inactive | inactive | inactive | inactive | inactive | – | inactive | – | inactive | inactive | – | –
5 | COP(=S)(NC(C)C)Oc1ccc(C)cc1[N+](=O)[O-] (stereo unspecified) | inactive | inactive | – | inactive | inactive | inactive | inactive | inactive | 6.86 µM (active) | inactive | – | – | – | – | –
6 | CN1C(=O)[C@@H](NC(=O)c2cc3ccccc3[nH]2)N=C(c2ccccc2)c2ccccc21 | inactive | inactive | inactive | – | inactive | inactive | inactive | inactive | inactive | inactive | inactive | – | – | inactive | –
7 | CCCCN(CCCC)C(=S)S | inactive | inactive | inactive | inactive | inactive | inactive | inactive | – | – | inactive | – | – | – | inactive | –
8 | O=S(=O)(O)F | inactive | inactive | inactive | inactive | inactive | inactive | inactive | – | inactive | inactive | inactive | – | – | – | –
9 | S=C=Nc1ccccc1 | inactive | inactive | 70.8 µM (active) | inactive | – | inactive | inactive | inactive | – | inactive | – | – | – | – | –
10 | C#CC1(O)CCCCC1 | inactive | inactive | inactive | inactive | inactive | inactive | inactive | – | – | inactive | inactive | – | – | – | inactive
11 | CCOP(=S)(OCC)SC(CCl)N1C(=O)c2ccccc2C1=O (stereo unspecified) | inactive | inactive | inactive | inactive | inactive | inactive | inactive | inactive | – | inactive | – | – | – | – | inactive
12 | Nc1ccc(Cl)cc1C(=O)c1ccccc1F | inactive | inactive | inactive | – | inactive | inactive | inactive | inactive | 23.7 µM (active) | inactive | inactive | – | – | – | inactive
13 | [O]=[Cr][O][Cr]=[O] | inactive | inactive | inactive | inactive | inactive | inactive | inactive | inactive | inactive | inactive | – | – | – | – | –
14 | CNC(=O)Oc1cc(C)cc(C(C)C)c1 | inactive | inactive | inactive | inactive | inactive | inactive | inactive | inactive | – | inactive | – | – | – | inactive | inactive
15 | Cc1cccc(Cc2cnc[nH]2)c1C | inactive | inactive | inactive | inactive | inactive | inactive | inactive | – | inactive | inactive | inactive | – | – | – | –
16 | ClC1(Cl)C2(Cl)C3(Cl)C4(Cl)C(Cl)(Cl)C5(Cl)C3(Cl)C1(Cl)C5(Cl)C24Cl (stereo unspecified) | inactive | inactive | inactive | inactive | inactive | inactive | inactive | – | – | inactive | inactive | – | – | inactive | –
17 | CC[C@H](C)[C@H]1O[C@]2(C=C[C@@H]1C)C[C@@H]1C[C@@H](C/C=C(\C)[C@@H](O[C@H]3C[C@H](OC)[C@@H](O[C@H]4C[C@H](OC)[C@@H](NC)[C@H](C)O4)[C@H](C)O3)[C@@H](C)/C=C/C=C3\CO[C@@H]4[C@H](O)C(C)=C[C@@H](C(=O)O1)[C@]34O)O2 | 4.36 µM (active) | 13.7 µM (active) | – | 8.63 µM (active) | inactive | 12.2 µM (active) | 9.69 µM (active) | 13.7 µM (active) | inactive | 6.86 µM (active) | – | – | – | – | –
18 | CN1C2CCC(C)(C)C1CC(OC(=O)C(O)(c1cccs1)c1cccs1)C2 (stereo unspecified) | inactive | inactive | inactive | inactive | inactive | inactive | inactive | inactive | inactive | inactive | inactive | – | – | – | –
19 | CC(Cc1ccc(O)cc1)NCC(O)c1cc(O)cc(O)c1 (stereo unspecified) | inactive | inactive | – | inactive | inactive | inactive | inactive | inactive | inactive | – | 0.841 µM (active) | inactive | inactive | – | –
20 | COc1nc(C)nc(NC(=O)NS(=O)(=O)c2ccccc2Cl)n1 | inactive | inactive | inactive | inactive | inactive | inactive | inactive | – | inactive | inactive | inactive | – | – | – | –
21 | c1cc[n+]2c(c1)-c1cccc[n+]1CC2 | inactive | inactive | inactive | inactive | inactive | – | – | inactive | – | – | inactive | – | – | – | –
